# Data from PubChem BioAssay (EPA / NIEHS).
# Results filed as inconclusive are left out. The source made the active and inactive calls. How the source made its calls, unless noted: active means hit-call score of the fitted dose curve at least 0.9, where 1 is the maximum; inconclusive means response in the unintended direction; inactive means score below 0.9.
# What was measured:
# [1] = tested on: Sodium/Iodide Symporter (NIS), SLC5A5 (gene 6528); experiment: CPHEA_Stoker_NIS_Inhibition_RAIU: CPHEA's Radioactive Iodide Uptake (RAIU) Assay for Sodium/Iodide Symporter (NIS) Inhibition, Stoker and Laws Labs (AID 2283841)
# Method in brief: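 hNIS-HEK293T-EPA cells incubated 2 h at room temperature with compound (0.001–100 uM, 0.5% DMSO) and 329 pM final 125I in HBSS/10 mM HEPES, pH 7.4. Intracellular 125I counted; normalised to DMSO maximal uptake, triplicate, three biological replicates.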
# [2] = CPHEA_Stoker_NIS_Cytotoxicity: Cytotoxicity Assessment for CPHEA's Radioactive Iodide Uptake (RAIU) Assay for Sodium/Iodide Symporter (NIS) Inhibition, Stoker and Laws Labs (AID 2283897);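 on AC50: active means loss of ATP signal versus DMSO meaning cytotoxicity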
# Method in brief: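 hNIS-HEK293T-EPA cells, human NIS expressed in HEK293T, treated 2 h with chemicals (0.001–100 uM, 0.5% final DMSO). ATP content read by CellTiter-Glo luminescence; loss of signal analysed relative to DMSO.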
# [3] = CEETOX_H295R_11DCORT_noMTC: CeeTox H295R High-throughput Steroidogenesis Assay for 11-Deoxycortisol (11DCORT), maximum tolerated concentration (MTC) filtered results only (AID 2283911; active means hit-call score of the fitted dose curve at least 0.9, where 1 is the maximum; inactive means score below 0.9); conditions: actives raise or lower the signal
# Method in brief: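 H295R cells were prestimulated 48 h with 10 uM forskolin, then exposed 48 h to chemical (0.1% DMSO final). 11-Deoxycortisol in the medium was measured by MTBE extraction and HPLC-MS/MS, with bidirectional fitting versus DMSO and no MTC filtering of concentrations.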
# [4] = CEETOX_H295R_OHPREG_noMTC: CeeTox H295R High-throughput Steroidogenesis Assay for OH-Pregnenolone (OHPREG), maximum tolerated concentration (MTC) filtered results only (AID 2283912; active means hit-call score of the fitted dose curve at least 0.9, where 1 is the maximum; inactive means score below 0.9); conditions: actives raise or lower the signal
# Method in brief: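 H295R; 10 uM forskolin 48 h pre-stim; test cpd in DMSO (0.1% final) 48 h; media MTBE-extracted, HPLC-MS/MS for OH-pregnenolone; bidirectional fit vs DMSO; no MTC (MTT) filtering.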
# [5] = CEETOX_H295R_OHPROG_noMTC: CeeTox H295R High-throughput Steroidogenesis Assay for OH-Progesterone (OHPROG), maximum tolerated concentration (MTC) filtered results only (AID 2283914; active means hit-call score of the fitted dose curve at least 0.9, where 1 is the maximum; inactive means score below 0.9); conditions: actives raise or lower the signal
# Method in brief: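 Medium hormone measured by reverse-phase C18 HPLC with positive electrospray MS/MS after MTBE liquid-liquid extraction. Cells had 48 h forskolin (10 uM) prestimulation, then 48 h chemical dosing. Gain or loss of signal fitted relative to DMSO baseline.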
# [6] = CEETOX_H295R_ANDR_noMTC: CeeTox H295R High-throughput Steroidogenesis Assay for Androstenedione (ANDR), maximum tolerated concentration (MTC) filtered results only (AID 2283915; active means hit-call score of the fitted dose curve at least 0.9, where 1 is the maximum; inactive means score below 0.9); conditions: actives raise or lower the signal
# Method in brief: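 Androstenedione secreted into medium was measured by LC-MS/MS after MTBE extraction. Human adrenal H295R cells received 10 uM forskolin for 48 h before 48 h chemical exposure (0.1% DMSO). Gain or loss fitted against DMSO, including concentrations above the MTT-derived MTC.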
# [7] = CEETOX_H295R_CORTISOL_noMTC: CeeTox H295R High-throughput Steroidogenesis Assay for Cortisol, maximum tolerated concentration (MTC) filtered results only (AID 2283916; active means hit-call score of the fitted dose curve at least 0.9, where 1 is the maximum; inactive means score below 0.9); conditions: actives raise or lower the signal
# Method in brief: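 H295R human adrenal cells prestimulated 48 h with 10 uM forskolin, then exposed 48 h to chemical in 0.1% DMSO; cortisol in medium quantified by HPLC-MS/MS; bidirectional fit vs DMSO baseline, concentrations not MTT-filtered for MTC.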
# [8] = CEETOX_H295R_CORTIC_noMTC: CeeTox H295R High-throughput Steroidogenesis Assay for Corticosterone (CORTIC), maximum tolerated concentration (MTC) filtered results only (AID 2283917; active means hit-call score of the fitted dose curve at least 0.9, where 1 is the maximum; inactive means score below 0.9); conditions: actives raise or lower the signal
# Method in brief: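 Corticosterone secreted into the medium was measured by reverse-phase C18 HPLC with tandem MS after MTBE extraction. Cells (H295R) had 48 h forskolin (10 uM) stimulation before 48 h chemical exposure; gain or loss of signal was fitted relative to DMSO.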
# [9] = CEETOX_H295R_DOC_noMTC: CeeTox H295R High-throughput Steroidogenesis Assay for DOC, maximum tolerated concentration (MTC) filtered results only (AID 2283918; active means hit-call score of the fitted dose curve at least 0.9, where 1 is the maximum; inactive means score below 0.9); conditions: actives raise or lower the signal
# Method in brief: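 H295R cells prestimulated 48 h with 10 uM forskolin, then exposed 48 h to chemical in 0.1% DMSO. 11-Deoxycorticosterone in medium measured by MTBE extraction and HPLC-MS/MS; bidirectional fit vs DMSO, no MTC filter.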
# [10] = CEETOX_H295R_ESTRADIOL_noMTC: CeeTox H295R High-throughput Steroidogenesis Assay for Estradiol, maximum tolerated concentration (MTC) filtered results only (AID 2283919; active means hit-call score of the fitted dose curve at least 0.9, where 1 is the maximum; inactive means score below 0.9); conditions: actives raise or lower the signal
# Method in brief: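 Readout: dansyl-derivatized estradiol quantified by LC-MS/MS in medium from H295R cells dosed 48 h (0.1% DMSO) following 48 h forskolin (10 uM) prestimulation. Gain or loss of signal fitted against DMSO; no MTC filtering applied.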
smiles,measurement,setting,value
CC[C@H](C)[C@@H](C(=O)O)n1sc2ccccc2c1=O,outcome,[1],inactive
same,outcome,[2],inactive
O=C1OC2(c3ccccc31)c1cc(Br)c(O)c(Br)c1Oc1c2cc(Br)c(O)c1Br,AC50,[1],14.1 µM (active)
same,outcome,[2],inactive
CCc1ccc(CCOc2ccc(CC3SC(=O)NC3=O)cc2)nc1 (stereo not drawn),outcome,[1],inactive
same,outcome,[2],inactive
O=C(O)Cc1cc(I)c(Oc2cc(I)c(O)c(I)c2)c(I)c1,outcome,[1],inactive
same,outcome,[2],inactive
Cc1cc(CCN2CCN(c3nsc4ccccc34)CC2)cc2c1NC(=O)CC2(C)C,outcome,[1],inactive
same,AC50,[2],9.92 µM (active)
same,AC50,[3],11.2 µM (active)
same,outcome,[4],inactive
same,AC50,[5],0.756 µM (active)
same,outcome,[6],inactive
same,AC50,[7],10 µM (active)
same,AC50,[8],2.65 µM (active)
same,AC50,[9],7.31 µM (active)
same,AC50,[10],3.98 µM (active)
O=C(OCCOCCOC(=O)c1ccccc1)c1ccccc1,outcome,[1],inactive
same,outcome,[2],inactive
c1ccc2c(c1)ccc1ccccc12,outcome,[2],inactive
CN1CCN(c2ccccc2/C=C2\SCCN(c3ccc(Cl)c(Cl)c3)C2=O)CC1,outcome,[2],inactive
CC[C@H](c1ccc(O)cc1)[C@@H](CC)c1ccc(O)cc1,AC50,[1],50 µM (active)
same,AC50,[2],9.92 µM (active)
CC(=O)NC1(c2cccc(F)c2)CCN(CC[C@@]2(c3ccc(Cl)c(Cl)c3)CN(c3ccccc3)C(=O)CO2)CC1,outcome,[1],inactive
same,outcome,[2],inactive
CC(C)(C)c1ccc(O)c(C(C)(C)C)c1,AC50,[1],50 µM (active)
same,AC50,[2],9.92 µM (active)
CC(C)(C)c1cccc(C(C)(C)C)c1O,outcome,[2],inactive
CC#C[C@]1(O)CC[C@H]2[C@@H]3CCC4=CC(=O)CCC4=C3[C@@H](c3ccc(N(C)C)cc3)C[C@@]21C,outcome,[2],inactive
ClC1=C(Cl)C(Cl)(Cl)C(Cl)=C1Cl,AC50,[1],19.1 µM (active)
same,outcome,[2],inactive
CCCCCCCCCCCCN1CCCC1=O,outcome,[1],inactive
same,outcome,[2],inactive
CCCCCCCCCCCCCC[N+](C)(C)C,AC50,[1],19.2 µM (active)
same,outcome,[2],inactive
OCCC(F)(F)C(F)(F)C(F)(F)C(F)(F)C(F)(F)C(F)(F)F,outcome,[1],inactive
O=C(O)c1ccccc1C(c1ccc(O)cc1)c1ccc(O)cc1,outcome,[1],inactive
same,outcome,[2],inactive
CCC(=C(c1ccc(O)cc1)c1ccc(OCCN(C)C)cc1)c1ccccc1,outcome,[1],inactive
same,outcome,[2],inactive
NC(=O)N1C(=O)C(C(=O)c2cc(Cl)cs2)c2cc(F)c(Cl)cc21 (stereo not drawn),outcome,[1],inactive
same,outcome,[2],inactive
CC1=C(/C=C/C(C)=C/C=C/C(C)=C/C(=O)O)C(C)(C)CCC1,outcome,[1],inactive
same,outcome,[2],inactive
c1ccc2cc3c(ccc4ccccc43)cc2c1,AC50,[1],50 µM (active)
same,outcome,[2],inactive
Cc1oc(-c2ccccc2)nc1CCOc1ccc(C[C@H](Nc2ccccc2C(=O)c2ccccc2)C(=O)O)cc1,AC50,[1],42.5 µM (active)
same,AC50,[2],9.21 µM (active)
FC(F)(I)C(F)(F)C(F)(F)C(F)(F)C(F)(F)C(F)(F)I,AC50,[1],5.79 µM (active)
Oc1cc2ccccc2c2ccccc12,outcome,[1],inactive
same,outcome,[2],inactive
c1ccc2c(c1)Cc1ccccc1-2,outcome,[1],inactive
same,outcome,[2],inactive
same,outcome,[3],inactive
same,outcome,[4],inactive
same,outcome,[5],inactive
same,outcome,[7],inactive
same,outcome,[8],inactive
same,outcome,[9],inactive
same,outcome,[10],inactive
CCCCCCCCCCCCc1ccccc1S(=O)(=O)O,outcome,[1],inactive
same,outcome,[2],inactive
